# An excerpt weighted towards active compounds, which were near 18% of everything screened.
# LDHA block = blocks human lactate dehydrogenase A | purified LDHA, NADH/diaphorase-resazurin fluorescence; stronger effect = lower value | activity change, % (values are at about 110 or 230 µM) | 480,000 compounds, 0.15% hits; in the data active means activity change below about -30%; inconclusive means mostly about -25% to -30%;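 further: plate controls were DMSO wells for no effect and wells without enzyme for full effect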
#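 Resorufin fluorescence (ex540/em590), read at 0 and 20 min after diaphorase/resazurin addition, reports the NADH left after a 5 min room-temperature reaction of 2 nM human LDH5 with 0.06 mM NADH and 0.2 mM pyruvate.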
# DT40 TDP1 CPT = DT40-hTDP1 cell growth loss with CPT; chicken DT40 Tdp1-/-;hTDP1 cells + 20 nM CPT, ATP luminescence, 48 h; Potency, µM (titrated, usually from 46.2 µM), inactives show at the highest dose activity change, negative = growth inhibition, usual class: inhibitors; 420,000 compounds, 12% hits; further: potency means the concentration at half of the fitted maximal effect; nearly all actives have a fitted effect of over 55% in size
#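 Cell growth measured by CellTiter-Glo luminescence after a minimum 48 h, 37 C compound exposure with 20 nM CPT in Tdp1-knockout DT40 cells stably expressing hTDP1, seeded 400/well; qHTS titration format.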
# RORg inh = blocks mouse ROR gamma transcriptional activity; Potency, µM (top dose mostly 53.6 µM), for the others: at the top dose activity change, negative = inhibition, actives largely listed as inhibitors; Drosophila S2 Gal4-RORgamma UAS-luciferase reporter, 20 h; P51450; 310,000 compounds, 5.4% hits; further: potency means the concentration at half of the fitted maximal effect; nearly all actives have a fitted effect of over 60% in size
# Target sequence (P51450 whole entry, looked up, the tested form may be a part): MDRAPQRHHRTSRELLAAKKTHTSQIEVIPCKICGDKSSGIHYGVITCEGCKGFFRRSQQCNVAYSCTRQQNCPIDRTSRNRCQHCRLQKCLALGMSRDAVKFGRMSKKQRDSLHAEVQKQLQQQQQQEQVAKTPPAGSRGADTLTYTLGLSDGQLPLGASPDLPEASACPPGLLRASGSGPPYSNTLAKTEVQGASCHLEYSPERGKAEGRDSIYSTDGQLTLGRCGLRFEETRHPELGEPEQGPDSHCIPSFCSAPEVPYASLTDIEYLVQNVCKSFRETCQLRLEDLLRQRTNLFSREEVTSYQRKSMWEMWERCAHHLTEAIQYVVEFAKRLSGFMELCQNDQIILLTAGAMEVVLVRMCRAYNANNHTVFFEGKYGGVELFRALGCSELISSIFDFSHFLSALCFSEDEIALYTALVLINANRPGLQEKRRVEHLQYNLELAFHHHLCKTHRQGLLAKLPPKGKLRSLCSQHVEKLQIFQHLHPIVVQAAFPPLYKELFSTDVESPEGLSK
#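 Stably transfected Drosophila Schneider cells are the test system, with ROR gamma fused to Gal4 and luciferase under UAS control; luminescence is read after 20 hr of 700 uM copper sulfate induction at ambient temperature.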
# DT40 TDP1 no CPT = qHTS for Inhibitors of human tyrosyl-DNA phosphodiesterase 1 (TDP1): qHTS in cells in absence of CPT; Potency, µM (top dose mostly 46.2 µM), inactives show at the top dose activity change, negative = growth inhibition, hits mostly inhibitors; 420,000 compounds, 15% hits; DT40 Tdp1-/- hTDP1 cells, no CPT, ATP luminescence, 48 h; further: potency means the concentration at half of the fitted maximal effect; nearly all actives have a fitted effect of over 55% in size
#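 Luminescent ATP content (CellTiter-Glo) served as the growth readout. Knockout chicken DT40 cells expressing human TDP1 were exposed to compounds without camptothecin for a minimum 48 hr at 37 °C.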
# Gal4-VP16 FLuc = inhibits Gal4-VP16 luciferase reporter, ROR gamma counter-screen | Drosophila S2 Gal4-VP16 UAS-luciferase, luminescence, 20 h | AID 2546 | 310,000 compounds, 3.5% hits | Potency, µM (doses to about 53.6 µM), inactives show at the top dose activity, negative = inhibition, hits mostly inhibitors;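 further: Gal4-VP16 expression switched on by copper sulfate through the metallothionein promoter; potency means the concentration at half of the fitted maximal effect; nearly all actives have a fitted effect of over 50% in size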
# IL-1B inflam inh = inhibitors of inflammasome signaling (IL-1 beta secretion) | activity change, % at 57.5 µM | AID 743279 | 360,000 compounds, 4.7% hits | THP-1 LPS/ATP IL-1B secretion, AlphaLISA, 16 h; stronger effect = lower value; in the data active means activity change below about -50%; inconclusive means mostly about -30% to -49%
#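 THP-1 cells pretreated 1 hr with compounds (up to 57.5 uM final), then stimulated with LPS (250 ng/mL final) plus ATP (1.25 mM final); secreted IL-1B measured by AlphaLISA after 16 hr, decreased signal indicating inhibition.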
# Numbers without * were called inactive; ? = inconclusive; nt = no result given; ! = not confirmed by another sample; [ ] = remark or other dose. Unless noted, the call rests on the fitted dose curve; in most records, active means well fitted curve in the direction sought with a large enough effect; inconclusive means small, poorly fitted or top-dose-only effect, or another doubt; inactive means no such curve, though single readings can be large; an effect the other way counts as inactive or inconclusive. Unless noted, on the % scale 0 is the no-effect control and ±100 the full control effect.
SMILES,LDHA block,DT40 TDP1 CPT,RORg inh,DT40 TDP1 no CPT,Gal4-VP16 FLuc,IL-1B inflam inh
COc1cc(C(=O)Nc2ccc3ccccc3c2)cc(OC)c1OC,-4,?,37%,0.65µM*,-1%,3
Cc1ccc(Cl)cc1-n1ncc2c(NCCc3ccccc3)ncnc21,2,16µM*,nt,21µM*,nt,nt
CCc1cc(-c2ccccc2)nc2ccccc12,-3,nt,nt,nt,nt,nt
CC1=C(/C=C/C(C)=C\C=C\C(C)=C\C(=O)O)C(C)(C)CCC1,nt,-13%[4.12 µM],?,26µM*!,5%,nt
Cc1oc(-c2nc(C#N)c(N3CCCC3)o2)cc1S(=O)(=O)N(C)C,2,nt,nt,nt,nt,nt
Cc1ccc(C(=O)NC2CCc3ccccc3C2=O)cc1 (stereo unspecified),-1,?,-24%,-25%,-5%,-6
CCOC(=O)c1ccc(NC(=O)CC2C(=O)N(c3ccc(F)cc3)C(=O)N2Cc2ccc(C)cc2)cc1 (stereo unspecified),-6,16µM*,nt,?,nt,nt
CN(C)CCCN(Cc1ccccc1)C(=O)c1nn(C)c(=O)c2ccccc12,-16,nt,nt,nt,nt,nt
CCOC(=O)c1ccc2c(c1)[nH]c(=S)n2CC,-4,-3%,8.9µM*,?,?,8
Cc1cccc(OCC(O)CN)c1 (stereo unspecified),0,nt,nt,nt,nt,nt
COCc1cc(C)n(CC(=O)Nc2cc(C(F)(F)F)ccc2Cl)c(=O)c1C#N,-2,nt,nt,nt,nt,nt
COCCn1c(CNC(=O)c2cc([N+](=O)[O-])ccc2Cl)nc2cccnc21,-6,-22%,nt,-15%,nt,nt
COc1ccc(C)cc1NC(=O)CCCN1C(=O)C(c2ccccc2)Oc2cccnc21 (stereo unspecified),-5,?,21%,?,-6%,-17
O=C(Nc1ccc(OC(F)(F)F)cc1)C1CCCCN1S(=O)(=O)c1ccccc1 (stereo unspecified),0,?,nt,15µM*,nt,?
Nc1nc(N)c2ncc(C(=O)CCc3ccccc3)nc2n1,-2,13µM*,6%,?,-18%,19
CCCn1c(CN2CCN(C(=O)OCC)CC2)nc2c1c(=O)n(C)c(=O)n2C,-7,8.2µM*,?,5.2µM*,-6%,40
CC(/C=C/C=C(C)/C=C/C(=O)O)=C\C=C\C=C(C)\C=C\C=C(C)\C=C\C(=O)O,nt,nt,-11%,nt,-5%,nt
O=C(CCCn1c(=O)[nH]c2ccc(Br)cc2c1=O)N1CCN(c2cccc(Cl)c2)CC1,0,15µM*,nt,8.2µM*,nt,nt
CN(C)c1ccc(C(=O)NCc2coc(-c3cccs3)n2)cc1[N+](=O)[O-],6,nt,nt,nt,nt,nt
Fc1ccc(COc2ccc(Br)cc2CNCc2ccncc2)cc1,-17,?,-1%,?,-8%,-79*
O=C(CSC12CC3CC(CC(C3)C1)C2)NC1CC1,13,nt,nt,nt,nt,nt
S=C(Nc1ccccc1I)NC1CC1,0,nt,nt,nt,nt,nt
Cc1noc(C)c1S(=O)(=O)N(CC(=O)NC(C)c1ccccc1)c1ccc(C(C)C)cc1 (stereo unspecified),-1,?,?,?,-12%,-53*
Cc1cccc(-c2ccc3[nH]c4c(c3c2)CCN2C[C@@H]([C@H](C)OC(=O)Nc3ccccc3C)[C@@H](N(C)C(=O)Nc3ccccc3C)C[C@@H]42)c1,0,?,nt,26µM*,nt,-21

# Screening results deposited in PubChem by National Center for Advancing Translational Sciences (NCATS).
